Test results taken from PMC5700166.
Where a chain is given by its changes, count along the chain named.

Legend:
Experiment in all cases: protein-binding microarray (PBM); PBM: ~300 nM protein, 6 mM HEPES pH 7.8, 80 mM KCl, 0.5 mM EDTA, 0.5 mM EGTA, 6% glycerol, 35 ng/ul poly-dIdC, 1% milk, 1 h, room temperature; Ap Aiptasia and Nv Nematostella (sea anemones) / Co Capsaspora / Aq Amphimedon (sponge) / Dm Drosophila / Hu human; RHD is the Rel homology domain; high values mean tight binding
Settings in all cases: dsDNA, one strand shown
GST-Ap-NF-kB RHD = target: T1, GST-Ap-NF-kB RHD (Exaiptasia pallida (Aiptasia), UniProt A0A913YAJ5 2-422)
T1 sequence: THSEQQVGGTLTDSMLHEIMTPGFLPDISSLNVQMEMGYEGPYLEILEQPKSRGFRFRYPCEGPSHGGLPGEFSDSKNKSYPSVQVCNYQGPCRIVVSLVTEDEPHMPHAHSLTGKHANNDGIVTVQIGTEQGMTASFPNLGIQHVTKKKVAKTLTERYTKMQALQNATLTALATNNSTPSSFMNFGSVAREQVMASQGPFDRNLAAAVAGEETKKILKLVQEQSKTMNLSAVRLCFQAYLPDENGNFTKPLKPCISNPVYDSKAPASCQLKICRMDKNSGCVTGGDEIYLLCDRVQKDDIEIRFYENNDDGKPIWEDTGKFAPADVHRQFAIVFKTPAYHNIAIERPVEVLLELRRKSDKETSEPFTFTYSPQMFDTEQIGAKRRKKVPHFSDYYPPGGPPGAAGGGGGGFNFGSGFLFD

[1] = target: T2, GST-Nv-NF-kB (Cys allele) (Nematostella vectensis, UniProt E5G601 2-411)
T2 sequence: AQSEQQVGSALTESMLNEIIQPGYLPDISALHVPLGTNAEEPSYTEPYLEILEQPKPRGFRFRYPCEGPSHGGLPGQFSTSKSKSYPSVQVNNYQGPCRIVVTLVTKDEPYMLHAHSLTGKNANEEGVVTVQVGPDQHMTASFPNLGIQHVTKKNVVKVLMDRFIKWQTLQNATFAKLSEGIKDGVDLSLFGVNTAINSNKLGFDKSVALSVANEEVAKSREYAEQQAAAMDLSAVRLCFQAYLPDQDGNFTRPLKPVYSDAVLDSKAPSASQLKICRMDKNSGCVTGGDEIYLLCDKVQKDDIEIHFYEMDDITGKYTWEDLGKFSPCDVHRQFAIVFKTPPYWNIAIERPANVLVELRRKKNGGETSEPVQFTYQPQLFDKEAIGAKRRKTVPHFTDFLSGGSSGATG

[2] = target: T3, GST-Nv-NF-kB (Ser allele) (Nematostella vectensis, UniProt A7UNT2 2-411)
T3 sequence: T2 sequence with Q21R, C66S, S207N, E215Q, V217A, E225K, A268E, D399E

GST-Co-NF-kB = target: T4, GST-Co-NF-kB (Capsaspora owczarzaki, UniProt F1ARL5 200-546)
T4 sequence: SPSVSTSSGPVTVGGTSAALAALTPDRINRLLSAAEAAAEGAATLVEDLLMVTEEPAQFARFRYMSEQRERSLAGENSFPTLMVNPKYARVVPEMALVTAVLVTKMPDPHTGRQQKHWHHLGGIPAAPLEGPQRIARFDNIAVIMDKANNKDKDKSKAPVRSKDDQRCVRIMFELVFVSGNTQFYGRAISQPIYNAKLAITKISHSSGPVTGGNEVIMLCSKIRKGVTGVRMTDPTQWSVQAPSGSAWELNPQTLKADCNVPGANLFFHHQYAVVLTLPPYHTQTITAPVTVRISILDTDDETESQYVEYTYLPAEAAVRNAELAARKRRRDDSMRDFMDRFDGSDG

GST-Dm-Relish = target: T5, GST-Dm-Relish (Drosophila melanogaster, UniProt Q94527 99-473)
T5 sequence: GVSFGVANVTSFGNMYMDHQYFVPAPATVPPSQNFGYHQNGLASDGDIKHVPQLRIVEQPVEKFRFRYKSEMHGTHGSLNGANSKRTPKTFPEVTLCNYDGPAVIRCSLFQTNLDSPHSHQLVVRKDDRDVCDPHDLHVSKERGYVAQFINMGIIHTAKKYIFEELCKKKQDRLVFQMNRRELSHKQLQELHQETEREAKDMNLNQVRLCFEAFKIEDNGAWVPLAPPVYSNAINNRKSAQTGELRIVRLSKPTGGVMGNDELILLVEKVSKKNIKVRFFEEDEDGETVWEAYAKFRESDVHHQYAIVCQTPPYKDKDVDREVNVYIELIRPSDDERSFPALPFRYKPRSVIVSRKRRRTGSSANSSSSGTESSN

GST-Aq-NF-kB = target: T6, GST-Aq-NF-kB (Amphimedon queenslandica, UniProt A9Y5G7 2-389)
T6 sequence: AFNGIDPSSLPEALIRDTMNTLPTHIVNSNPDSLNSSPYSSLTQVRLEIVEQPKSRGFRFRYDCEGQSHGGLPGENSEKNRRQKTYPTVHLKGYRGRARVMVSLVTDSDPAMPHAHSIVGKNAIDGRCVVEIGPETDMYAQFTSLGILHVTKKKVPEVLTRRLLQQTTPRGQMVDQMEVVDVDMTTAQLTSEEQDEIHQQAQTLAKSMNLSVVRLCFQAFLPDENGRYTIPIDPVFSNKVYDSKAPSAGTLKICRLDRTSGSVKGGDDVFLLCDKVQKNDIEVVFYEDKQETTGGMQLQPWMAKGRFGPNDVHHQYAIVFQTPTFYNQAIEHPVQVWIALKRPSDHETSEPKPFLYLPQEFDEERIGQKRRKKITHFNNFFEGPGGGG

GST-Hu-p50 = GST-Hu-p50 (Homo sapiens, UniProt P19838 7-356)
GST-Hu-p50, sequence (P19838 7-356): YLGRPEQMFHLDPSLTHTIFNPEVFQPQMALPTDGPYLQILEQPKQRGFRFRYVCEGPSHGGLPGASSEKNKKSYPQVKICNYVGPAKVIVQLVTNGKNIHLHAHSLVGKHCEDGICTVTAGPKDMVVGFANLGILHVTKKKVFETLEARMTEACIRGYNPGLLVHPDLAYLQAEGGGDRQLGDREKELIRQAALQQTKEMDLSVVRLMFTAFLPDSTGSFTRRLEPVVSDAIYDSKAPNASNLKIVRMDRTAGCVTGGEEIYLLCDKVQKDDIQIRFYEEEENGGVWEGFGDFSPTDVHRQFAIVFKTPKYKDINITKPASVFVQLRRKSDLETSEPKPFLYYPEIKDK

Sequence	binding signal (GST-Ap-NF-kB RHD) [z-score]	binding signal [1] [z-score]	binding signal [2] [z-score]	binding signal (GST-Co-NF-kB) [z-score]	binding signal (GST-Dm-Relish) [z-score]	binding signal (GST-Aq-NF-kB) [z-score]	binding signal (GST-Hu-p50) [z-score]
CCGATTAACATCAGGTTTCCCCATGATGTTAATCGGGTCTTGATTCGCTTGACGCTGCTG	6.59	7.14	8.78	7.88	4.69	5.35	5.34
CCGATTAACATCAAAATATTCCCTGATGTTAATCGGGTCTTGATTCGCTTGACGCTGCTG	6.25	7.36	7.68	4.81	4.34	6.27	4.33
CCGATTAACATCAAACAATCCCCTGATGTTAATCGGGTCTTGATTCGCTTGACGCTGCTG	7.46	7.94	9.07	3.49	5.32	6.2	6.29
CCGATTAACATCAGGATAACCCCTGATGTTAATCGGGTCTTGATTCGCTTGACGCTGCTG	4.52	3.22	1.82	1.72	2.74	5.12	3.08
CCGATTAACATCAGGGAAACATATGATGTTAATCGGGTCTTGATTCGCTTGACGCTGCTG	2.23	3.74	4.15	5.27	1.07	4.73	1.78
CCGATTAACATCAGAGAACCCCCTGATGTTAATCGGGTCTTGATTCGCTTGACGCTGCTG	7.89	6.19	6.92	2.09	7.55	6.18	6.47
CCGATTAACATCATATTCCCCCATGATGTTAATCGGGTCTTGATTCGCTTGACGCTGCTG	6.56	7.4	7.13	8.84	3.91	5.97	6.3
CCGATTAACATCAACCATTCCCCTGATGTTAATCGGGTCTTGATTCGCTTGACGCTGCTG	5.66	6.61	7.06	4.68	1.96	4.45	4.88
CCGATTAACATCAGGGGAAAAACTGATGTTAATCGGGTCTTGATTCGCTTGACGCTGCTG	6.41	8.02	10.3	9.24	9.62	6.72	6.32
CCGATTAACATCAGGATTGTCCCTGATGTTAATCGGGTCTTGATTCGCTTGACGCTGCTG	2.96	3.96	2.92	1.06	1.57	5.51	2.84
CCGATTAACATCAAGTCCCCCCATGATGTTAATCGGGTCTTGATTCGCTTGACGCTGCTG	5.62	4.07	3.94	6.53	4.21	4.39	3.78
